Assay results published in PubChem BioAssay AID1347070 (National Center for Advancing Translational Sciences (NCATS), 2019).
Among all 94,000 compounds or so, about 20 (0.02%) were called active. Roughly 1% stayed inconclusive and do not appear here. A selection follows. A number with no mark means an inactive call. Calls follow the shape of the dose curve; as a rule, active = well fitted activation curve with a large enough effect; inconclusive = small, poorly fitted or top-dose-only effect; inactive = flat fitted curve, though single readings scatter.

assay: qHTS of alpha-syn Inhibitors: NCGC Sytravon Library Screen; also: 0% is about no effect; details: S. cerevisiae alpha-synuclein toxicity rescue, BacTiter-Glo growth, 24 h; series mostly up to 46.1 µM; growth rescue (activation): at the top concentration
Description: The goal of this project is to identify new chemical probes capable of reversing the toxicity associated with the Parkinson disease-related protein, alpha-synuclein. Compounds will be selected on their ability to restore growth in yeast cells expressing toxic levels of alpha-synuclein. These compounds will provide a complementary approach to deciphering the tangled mechanisms of toxicity and protection that we have uncovered through genome-wide genetic screens and are beginning to uncover in a large-scale proteomics analysis with mass spectroscopy. To this end, a miniaturized assay was developed to be screened against the Molecular Libraries Small Molecule Repository (MLSMR) to discover alpha-synuclein inhibitors. […] The phenotype of interest will be that of an Activator and this screen is run against the NCGC Sytravon Library collection. NIH Chemical Genomics Center [NCGC] NIH Molecular Libraries Probe Centers Network [MLPCN] MLPCN Grant: NS060957 Assay Submitter (PI): Susan Lindquist, Whitehead Institute/MIT
Dispense 2.5 microL yeast galactose medium per 1536-well plate, pin compound, dispense 2.5 microL alpha-synuclein expressing yeast in galactose medium at OD600=0.02 (pregrown in raffinose medium to mid-log phase) per well, incubate for 24 hr at 30 deg C, and cell growth will be measured using 5 microL of Bactiter/Glo reagent to entire plate and read using Luminescence Protocol in ViewLux.

SMILES | growth rescue (activation) [%]
CC(=O)Nc1ccc(C=CC(=O)c2ccc([N+](=O)[O-])cc2)cc1 | 5.68
CC1CCCC(NC(=O)COC(=O)c2ccccc2C(=O)N(C)C2CCCCC2)C1C (centres undefined) | -3.25
Cc1cc(=O)oc2c3c(cc(OCC(=O)NCCC(=O)N[C@@H](C)C(=O)O)c12)OC(C)(C)CC3 | 3.65
COc1ccc(CN2C[C@H]3CON(C)[C@H]3C[C@H]2c2ccc(-c3cccc(F)c3)cc2)cc1 | 0.355
O=C(COC(=O)CCc1ccc(S(=O)(=O)N2CCOCC2)cc1)Nc1cccc(Cl)c1 | -1.34
CC(=O)NC1C(Oc2ccc(C=O)cc2)OC(COC(C)=O)C(OC(C)=O)C1OC(C)=O (centres undefined) | 3.09
CCc1ccccc1OCC(=O)Nc1nnc(C2CC2)s1 | -0.762
C=C(C)CNC(=O)c1ccc(OC2CCN(C(=O)COC)CC2)cc1 | 4.36
COc1ccc(CCNC(=O)C(=O)NCC2CCCN2S(=O)(=O)c2cccs2)cc1OC (centres undefined) | 8.88
CC1(C)OC(=O)C2=C(CC(c3ccccc3)OC2CCc2ccccc2)O1 (centres undefined) | -5.04
CCOC(=O)C=Cc1ccc(C(=O)OCC)[nH]1 | 7.29
CCOn1c(=O)c(=O)n(O)c2ccccc21 | -0.897
COc1ccc(NS(=O)(=O)c2ccc(F)cc2F)cn1 | 4.98
CC(C)CN(C(=O)COC(=O)c1ccc(Cl)c(N)c1)c1c(N)n(Cc2ccccc2)c(=O)[nH]c1=O | -2.42
CC(=O)c1sc(N)nc1C | -4.44
O=C1COc2ccc(S(=O)(=O)NCCc3ccc(Cl)cc3)cc2N1 | 0.307
CCCCn1c(N)c(N(CC(C)C)C(=O)C2CSC3(C)CCC(=O)N23)c(=O)[nH]c1=O (centres undefined) | 5.73
O=C(CN1C(=O)NC2(CCc3ccccc32)C1=O)NC1CCCCC1 (centres undefined) | -10.1
Cc1cc(C)c(NC(=O)CN2C(=O)NC(Cc3ccccc3)C2=O)c(C)c1 (centres undefined) | -1.11
O=C(O)c1ccccc1Cc1ccc(F)c2ccccc12 | -44.2
CC(C)CCN1CCN(Cc2ccc(C(F)(F)F)cc2)CC1CCO (centres undefined) | 3.51
Cc1ccc(C)c(OCCC(=O)OCC(=O)c2ccc3c(c2)NC(=O)CO3)c1 | 1.8
CC(=O)Nc1ccc(NC(=O)CSc2ncnc3c2cnn3Cc2ccccc2)cc1 | 5.2
CCCc1cc(=O)[nH]c(SCc2cc(=O)oc3c(C)c(C)ccc23)n1 | 2.67
Cc1c(NC(=O)C(C)OC(=O)c2c3c(nc4ccccc24)CCC(C)C3)c(=O)n(-c2ccccc2)n1C (centres undefined) | -4.21

SMILES | growth rescue (activation) [%]
Cc1cc(C(=O)CCC(=O)NNC(=O)c2ccccc2O)c(C)s1 | -2.99
Cc1ccc(OCCC(=O)OCC(=O)N2c3ccccc3NC(=O)C2(C)C)cc1 | 2.18
O=C(CN1CCOCC1)Nc1cccc([N+](=O)[O-])c1 | -0.986
c1ccc(-c2nnc(N3CCOCC3)c3ccccc23)cc1 | 3.62
CCOCc1nnc(NC(=O)CCS(=O)(=O)Cc2ccccc2)s1 | 2.27
CCCC(C(=O)NC1CCCC1)N(C(=O)Cn1nnc(-c2ccc(C)o2)n1)c1cccc(O)c1 (centres undefined) | -2.04
CCN(C(=O)CSc1nnnn1-c1ccccc1OC)C1CCS(=O)(=O)C1 (centres undefined) | 16.7
O=c1[nH]c2ccc(S(=O)(=O)N3CCCC3)cc2[nH]1 | 0.361
Cc1nnc(SCCCCSc2nnc(C)c(=O)[nH]2)[nH]c1=O | 1.74
COc1ccc(N2CCN(C(=S)Nc3ccc(S(N)(=O)=O)cc3)CC2)cc1 | -4.62
COc1ccc(/C=N/S(=O)(=O)c2ccccc2)cc1OC | -2.84
Cc1ccc([C@H]2N[C@]3(CCCN(CC4CCCCC4)C3=O)[C@H]3C(=O)N(Cc4ccccc4)C(=O)[C@@H]23)cc1 | 4.32
CCCCn1c(N)c(N(CCOC)C(=O)c2sc3ccccc3c2Cl)c(=O)[nH]c1=O | 11.1
CC(=O)NCc1ccc(S(=O)(=O)NC2CCN(Cc3ccccc3)CC2)cc1 | -8.63
CCN(CC(=O)Nc1c(F)cccc1F)C(=O)c1ccc(Sc2nncn2C)c([N+](=O)[O-])c1 | 0.905
O=c1[nH]nc(SCCS(=O)(=O)c2ccc(F)cc2)n1-c1ccccc1C(F)(F)F | 3.73
Cc1sc2nc(CSCC(=O)NC3CCCCC3)[nH]c(=O)c2c1C | 2.44
CC1(C)C[C@H]2C3=CCC4[C@@]5(C)CC[C@H](O)[C@](C)(CO)C5CC[C@@]4(C)[C@]3(C)C[C@@H](O)[C@@]2(CO)[C@@H](O)[C@@H]1O (some centres undefined) | 1.74
Cc1c(C(=O)NC(C)C2CC3CCC2C3)cccc1[N+](=O)[O-] (centres undefined) | 11.3
O=C(CCNC(=O)c1ccc([N+](=O)[O-])cc1)NC1CCCCC1 | 1.09
Cn1c(CSCC(=O)Nc2ccccc2)nnc1SCc1ccccc1 | -12.3
Cc1cccc(N(CC(=O)N2CCCC2)S(C)(=O)=O)c1C | -7.71
CN(C)C(CNC(=O)c1cc(Br)c(Br)s1)c1ccco1 (centres undefined) | 3.91
Cc1ccc(CN2CCC(N3CCC(C(=O)NCC4CCCO4)CC3)CC2)o1 (centres undefined) | -3.72
O=C(NCCS(=O)(=O)NCc1ccc(Cl)cc1)c1ccccc1 | -1.84

SMILES | growth rescue (activation) [%]
CC1=C(C(=O)N2CCOCC2)CC(CC(=O)NCc2ccco2)C(=O)N1Cc1ccc(F)cc1 (centres undefined) | -7.62
Cc1ccc(C)n1NC(=O)c1ccc([N+](=O)[O-])cc1 | -1.43
COc1ccc(-c2cc(=O)oc3cc(OC(C)C(=O)NCC4CCC(C(=O)O)CC4)ccc23)cc1 (centres undefined) | -0.947
CCOc1ccc(C(=O)CCC(=O)NC2=NCCS2)cc1 | -17.3
O=C1N/C(=C/c2cccs2)C(=O)N1Cc1ccc(F)cc1 | -2.61
C/C(COc1ccccc1)=N\NC(=O)c1nnn(-c2nonc2N)c1-c1ccc(C)cc1 | -12.9
CCCCn1c(N)c(N(CC(C)C)C(=O)c2cccc(S(=O)(=O)N3CCN(C(C)=O)CC3)c2)c(=O)[nH]c1=O | -0.923
O=C(c1ccc(C(F)(F)F)cc1)C1CCCN(C(=O)c2csnn2)C1 (centres undefined) | 0.0205
COc1ccc(/C=C/CN2CCN(Cc3ccc(C)cc3)C(CCO)C2)cc1 (centres undefined) | -4.89
CCOc1ccc(S(=O)(=O)N2CCCC(C(=O)N3CCC(C(N)=O)CC3)C2)cc1Cl (centres undefined) | -12.6
NS(=O)(=O)c1ccc(NC(=S)NNC(=O)c2cccs2)cc1 | 0.938
O=C(COc1ccccc1O)NC1CCCC1 | 5.21
CC1=C(C(=O)N2CCOCC2)CC(CC(=O)NCCN2CCOCC2)C(=O)N1CCC1=CCCCC1 (centres undefined) | 2.47
COc1ccccc1C(=O)NC(=O)COC(=O)c1ccco1 | 4.89
O=C(Nc1ccccc1)C1CC(=O)n2c(nc3ccccc32)N1 (centres undefined) | -12.2
Cc1ccc(C=O)c([B-](F)(F)F)c1 | -10.2
O=C(CNc1ccccc1N1CCCC1=O)Nc1cc(Cl)ccc1-n1cncn1 | 1.15
O=C(/C=C/Nc1ccc(S(=O)(=O)Nc2cnc3ccccc3n2)cc1)c1cccnc1 | -7.11
CCOC(=O)c1cc(-c2sc(NC(=O)c3ccccc3)nc2C)n(CCO)n1 | 0.447
COc1ccc2oc(C(=O)N(CC(C)C)C3CCS(=O)(=O)C3)c(C)c2c1 (centres undefined) | -1.27
CN(CCN1CCOCC1)Cc1nc(-c2ccc3c(c2)OCO3)no1 | 0.432
COCOCCn1cc(CN2CCS(=O)(=O)N(Cc3ccc(-c4ccccc4)cc3)C(CC(C)C)C2=O)nn1 (centres undefined) | -6.88
CCc1nnc(NC(=O)c2ccco2)s1 | -11.6
Cn1ccc(=NC=C(C#N)C#N)c2ccccc21 | 2.17
COc1cc(NS(=O)(=O)c2ccc(NC(=S)NC(=O)c3ccccc3)cc2)nc(OC)n1 | 13.9

SMILES | growth rescue (activation) [%]
O=C(OCc1nnc(-c2ccccc2)o1)c1cc(=O)[nH]c2ccccc12 | 4.04
O=C1[C@H]2[C@@H](c3ccc(C(F)(F)F)cc3)N[C@]3(CCCN(Cc4ccc(Cl)cc4)C3=O)[C@H]2C(=O)N1Cc1ccccc1 | 20.9
Cn1cnnc1SCC(=O)NNC(=O)COc1ccc(Br)cc1 | 5.71
Cc1ccc(N(C(=O)Cc2cccs2)C(C(=O)NCC2CCCO2)c2ccncc2)cc1 (centres undefined) | 4.36
COc1ccccc1NC(=O)CCSc1nnc(-c2ccc(O)cc2)o1 | 4.49
O=C(OCc1cn([C@H]2C[C@H](c3ccccc3)N(C(=O)c3cccs3)C[C@@H]2O)nn1)c1ccccc1 | 4.38
COc1ccc(NC(=O)CN(C)C(=O)c2cc(C)oc2C)cc1 | -11.2
Cc1noc(C)c1COc1ccccc1C(=O)N(C)CC(=O)Nc1cccc(F)c1 | -6.68
COc1ccc(N(C(=O)c2snc(C(N)=O)c2N)C(C(=O)NC2CCCC2)c2ccc(C)o2)c(OC)c1 (centres undefined) | -6.84
NS(=O)(=O)c1ccc(NC(=S)NC(=O)c2cccnc2)cc1 | 4.97
C=C(C)COc1ccc(-c2nc(N)ncc2-c2ccccc2OC)c(O)c1 | 1.32
Cc1cccc(OCC(=O)NCCCNC(=O)c2ccccn2)c1 | -2.97
O=C(NC1CCCC1)C1CC(=O)N(c2ccc(F)cc2)C1 (centres undefined) | 5.38
CO/N=C/c1cn(-c2ccc(Cl)cc2)nn1 | -2.78
CC(OC(=O)c1ccc(NC(=O)CC#N)cc1)C(=O)Nc1ccc(S(=O)(=O)N2CCCC2)cc1 (centres undefined) | -3.04
Cc1cccc(C)c1NC(=O)CS(=O)CC(=O)N1CCN(c2ccccc2)CC1 (centres undefined) | 0.0275
CCOc1ccc(NS(=O)(=O)c2ccc(C(=O)NCC(c3ccccc3OC)N3CCCC3)cc2)cc1 (centres undefined) | -0.106
O=[N+]([O-])c1ccc(C(S(=O)(=O)Cc2ccccc2)S(=O)(=O)Cc2ccccc2)cc1 | 6.13
O=C(NCc1ccc(Cl)cc1)C(=O)NCC1CCCN1S(=O)(=O)c1cccs1 (centres undefined) | 3.28
O=C(CNC(=O)N1CC(=O)Nc2ccccc21)Nc1ccc(Br)cc1F | -8.77
O=C(c1ccc(N2CCCC2=O)cc1)N1CCN(c2ccc(C(F)(F)F)cc2[N+](=O)[O-])CC1 | -12.1
Cc1ccc(CN2CC(C(=O)N3CCN(S(=O)(=O)c4ccccc4)CC3)CC2=O)cc1 (centres undefined) | -46.5
CCN(C(=O)C1CCCN(c2nc(-c3ccc(OC)cc3)no2)C1)c1ccc(OC)cc1 (centres undefined) | -9.06
CN(C)c1ccc(C2Nc3ccccc3C(=O)N2NS(=O)(=O)c2ccccc2)cc1 (centres undefined) | -4.67
